Laboratory results published in PubChem BioAssay (EPA / NIEHS).
Records with an inconclusive call do not appear. Activity calls are given as the source filed them. How the source made its calls: active means hit-call score of the fitted dose curve at least 0.9, where 1 is the maximum; inconclusive means response in the unintended direction; inactive means score below 0.9.

Tests used:
[1] = target: human Peroxisome Proliferator-activated Receptor alpha (PPARa), PPARA (gene 5465) (UniProt Q07869); experiment: ATG_PPARa_TRANS: Attagene TRANS-FACTORIAL HepG2 Assay for human Peroxisome Proliferator-activated Receptor alpha (PPARa) (AID 2283001);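 on AC50: potency for gain of reporter signal over DMSO so agonist or activator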
Chain of human Peroxisome Proliferator-activated Receptor alpha (PPARa), PPARA (gene 5465) (Q07869 whole entry, looked up, the tested form may be a part): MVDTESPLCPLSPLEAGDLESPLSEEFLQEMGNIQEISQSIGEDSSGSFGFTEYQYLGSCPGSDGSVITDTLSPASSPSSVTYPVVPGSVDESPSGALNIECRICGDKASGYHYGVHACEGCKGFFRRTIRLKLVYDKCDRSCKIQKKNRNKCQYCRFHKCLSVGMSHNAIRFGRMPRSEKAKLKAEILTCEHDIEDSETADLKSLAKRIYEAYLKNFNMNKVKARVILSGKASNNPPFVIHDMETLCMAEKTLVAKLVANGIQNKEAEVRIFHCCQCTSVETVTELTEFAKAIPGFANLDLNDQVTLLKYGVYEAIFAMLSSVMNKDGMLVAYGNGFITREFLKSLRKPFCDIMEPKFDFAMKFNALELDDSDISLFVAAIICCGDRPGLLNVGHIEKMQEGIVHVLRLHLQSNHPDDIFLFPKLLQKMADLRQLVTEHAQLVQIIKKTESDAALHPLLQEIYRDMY
Method in brief: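 HepG2 cells transiently transfected with multiplexed GAL4-UAS reporter units and chimeric NR-Gal4 constructs were dosed for 24 h. Reporter mRNA was measured by RT-PCR with fluorescent labelling and capillary electrophoresis; gain of signal fitted against DMSO.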

[2] = target: human Peroxisome Proliferator-activated Receptor delta (PPARd), PPARD (gene 5467) (UniProt Q03181); experiment: ATG_PPARd_TRANS: Attagene TRANS-FACTORIAL HepG2 Assay for human Peroxisome Proliferator-activated Receptor delta (PPARd) (AID 2283002)
Chain of human Peroxisome Proliferator-activated Receptor delta (PPARd), PPARD (gene 5467) (Q03181 whole entry, looked up, the tested form may be a part): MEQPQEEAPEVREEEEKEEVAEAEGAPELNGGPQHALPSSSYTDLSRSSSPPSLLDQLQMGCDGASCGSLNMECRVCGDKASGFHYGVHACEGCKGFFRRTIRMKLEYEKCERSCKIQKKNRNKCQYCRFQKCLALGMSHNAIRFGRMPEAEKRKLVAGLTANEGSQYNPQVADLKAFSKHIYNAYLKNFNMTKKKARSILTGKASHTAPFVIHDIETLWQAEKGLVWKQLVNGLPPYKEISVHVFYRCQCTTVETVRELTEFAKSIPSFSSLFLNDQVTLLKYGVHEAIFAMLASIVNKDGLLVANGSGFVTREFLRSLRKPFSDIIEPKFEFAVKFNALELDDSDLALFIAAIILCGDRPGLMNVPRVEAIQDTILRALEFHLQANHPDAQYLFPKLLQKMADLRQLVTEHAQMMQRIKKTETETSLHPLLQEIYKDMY
Method in brief: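 Measured quantity: GAL4-UAS reporter transcript induction in HepG2 after 24 h chemical dosing, with NR-Gal4 chimeras supplied by transient transfection. Detection by RT-PCR and capillary electrophoresis; upward fit against DMSO.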

[3] = target: Nuclear receptor subfamily 1 group I member 2 (Homo sapiens) (UniProt O75469); experiment: ATG_PXR_TRANS: Attagene TRANS-FACTORIAL HepG2 Assay for human Pregnane X Receptor (PXR) (AID 2283008)
Chain of Nuclear receptor subfamily 1 group I member 2 (Homo sapiens) (O75469 whole entry, looked up, the tested form may be a part): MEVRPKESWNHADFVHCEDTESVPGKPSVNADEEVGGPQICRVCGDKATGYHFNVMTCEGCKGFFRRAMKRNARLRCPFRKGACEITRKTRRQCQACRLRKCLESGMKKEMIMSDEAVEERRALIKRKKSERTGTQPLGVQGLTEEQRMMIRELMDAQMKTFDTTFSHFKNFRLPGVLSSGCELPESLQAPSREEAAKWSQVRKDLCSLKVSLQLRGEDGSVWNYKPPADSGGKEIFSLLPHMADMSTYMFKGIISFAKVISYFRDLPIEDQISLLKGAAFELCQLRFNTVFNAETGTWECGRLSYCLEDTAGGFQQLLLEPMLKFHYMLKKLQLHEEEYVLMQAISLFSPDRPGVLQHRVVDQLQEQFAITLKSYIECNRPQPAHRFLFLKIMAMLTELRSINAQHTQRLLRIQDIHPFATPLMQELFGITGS
Method in brief: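 Read-out is fluorescence of labelled reporter cDNA fragments separated by capillary electrophoresis after RT-PCR and HpaI digestion. Source: HepG2 cells carrying PXR-GAL4/UAS reporter constructs, treated 24 h; activity fitted upward relative to DMSO.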

[4] = target: human RAR-related Orphan Receptor gamma (RORg), RORC (gene 6097) (UniProt P51449); experiment: ATG_RORg_TRANS: Attagene TRANS-FACTORIAL HepG2 Assay for human RAR-related Orphan Receptor gamma (RORg) (AID 2283011)
Chain of human RAR-related Orphan Receptor gamma (RORg), RORC (gene 6097) (P51449 whole entry, looked up, the tested form may be a part): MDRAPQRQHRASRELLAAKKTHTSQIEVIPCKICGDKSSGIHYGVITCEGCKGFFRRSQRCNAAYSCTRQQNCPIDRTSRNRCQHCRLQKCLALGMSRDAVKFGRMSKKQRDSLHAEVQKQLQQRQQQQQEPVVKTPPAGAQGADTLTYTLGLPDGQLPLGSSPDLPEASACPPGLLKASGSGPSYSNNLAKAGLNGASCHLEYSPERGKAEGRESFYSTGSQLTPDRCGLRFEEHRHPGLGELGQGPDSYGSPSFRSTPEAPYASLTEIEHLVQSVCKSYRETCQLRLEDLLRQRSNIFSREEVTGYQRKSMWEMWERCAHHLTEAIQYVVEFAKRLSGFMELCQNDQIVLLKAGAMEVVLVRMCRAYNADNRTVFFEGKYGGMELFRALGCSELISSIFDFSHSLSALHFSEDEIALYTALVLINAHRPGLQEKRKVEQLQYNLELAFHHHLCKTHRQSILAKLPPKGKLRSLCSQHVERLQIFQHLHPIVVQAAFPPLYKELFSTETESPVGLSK
Method in brief: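 Readout: reporter transcript induction (RT-PCR, fluorescent primer extension, capillary electrophoresis) after 24 h compound exposure of transiently transfected HepG2 cells carrying a RORg-Gal4 chimera and GAL4-UAS reporters; DMSO served as baseline, with increasing signal fitted.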

[5] = target: Retinoic acid receptor RXR-alpha (Homo sapiens) (UniProt P19793); experiment: ATG_RXRa_TRANS: Attagene TRANS-FACTORIAL HepG2 Assay for human Retinoid X Receptor alpha (RXRa) (AID 2283012)
Chain of Retinoic acid receptor RXR-alpha (Homo sapiens) (P19793 whole entry, looked up, the tested form may be a part): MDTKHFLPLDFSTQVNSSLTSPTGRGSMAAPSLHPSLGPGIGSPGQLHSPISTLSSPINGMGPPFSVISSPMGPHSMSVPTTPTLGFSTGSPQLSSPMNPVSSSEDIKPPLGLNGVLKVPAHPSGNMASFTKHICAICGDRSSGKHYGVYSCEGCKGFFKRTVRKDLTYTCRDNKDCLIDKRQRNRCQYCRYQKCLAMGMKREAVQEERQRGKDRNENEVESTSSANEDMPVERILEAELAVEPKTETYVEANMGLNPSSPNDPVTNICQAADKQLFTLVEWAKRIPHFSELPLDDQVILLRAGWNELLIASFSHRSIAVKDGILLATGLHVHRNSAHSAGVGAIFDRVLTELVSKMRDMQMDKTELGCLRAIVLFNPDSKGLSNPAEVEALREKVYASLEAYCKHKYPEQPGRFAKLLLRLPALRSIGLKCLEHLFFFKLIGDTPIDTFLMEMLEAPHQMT
Method in brief: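 HepG2 cells transiently transfected with multiplexed GAL4-UAS reporter units and chimeric NR-GAL4 fusions, dosed 24 h. Reporter mRNA measured by RT-PCR, FAM labelling, HpaI digestion and capillary electrophoresis; gain-of-signal fitted relative to DMSO baseline.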

[6] = target: human Thyroid Receptor alpha (THRa1), THRA (gene 7067) (UniProt P10827); experiment: ATG_THRa1_TRANS: Attagene TRANS-FACTORIAL HepG2 Assay for human Thyroid Receptor alpha (THRa1) (AID 2283014)
Chain of human Thyroid Receptor alpha (THRa1), THRA (gene 7067) (P10827 whole entry, looked up, the tested form may be a part): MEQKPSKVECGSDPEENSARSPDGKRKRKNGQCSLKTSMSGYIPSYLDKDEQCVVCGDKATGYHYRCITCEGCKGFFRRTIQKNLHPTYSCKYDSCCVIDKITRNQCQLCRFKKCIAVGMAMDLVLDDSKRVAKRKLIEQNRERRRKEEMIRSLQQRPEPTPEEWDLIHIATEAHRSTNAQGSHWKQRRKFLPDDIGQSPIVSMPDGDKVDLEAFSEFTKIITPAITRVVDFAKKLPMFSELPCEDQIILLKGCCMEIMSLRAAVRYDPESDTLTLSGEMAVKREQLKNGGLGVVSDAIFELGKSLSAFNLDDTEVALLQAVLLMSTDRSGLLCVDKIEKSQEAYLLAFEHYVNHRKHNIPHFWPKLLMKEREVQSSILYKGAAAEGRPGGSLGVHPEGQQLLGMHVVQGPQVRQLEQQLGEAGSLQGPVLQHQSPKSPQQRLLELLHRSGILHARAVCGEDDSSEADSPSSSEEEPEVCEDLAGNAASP
Method in brief: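 HepG2 cells transiently transfected with multiplexed GAL4-UAS reporter units for exogenous chimeric THRa1-Gal4; reporter mRNA measured 24 h after dosing by RT-PCR, 6-FAM labelling, HpaI digestion and capillary electrophoresis. Gain-of-signal fitted versus DMSO baseline.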

[7] = target: human RAR-related Orphan Receptor beta (RORb), RORB (gene 6096) (UniProt Q92753); experiment: ATG_RORb_TRANS: Attagene TRANS-FACTORIAL HepG2 Assay for human RAR-related Orphan Receptor beta (RORb) (AID 2283010)
Chain of human RAR-related Orphan Receptor beta (RORb), RORB (gene 6096) (Q92753 whole entry, looked up, the tested form may be a part): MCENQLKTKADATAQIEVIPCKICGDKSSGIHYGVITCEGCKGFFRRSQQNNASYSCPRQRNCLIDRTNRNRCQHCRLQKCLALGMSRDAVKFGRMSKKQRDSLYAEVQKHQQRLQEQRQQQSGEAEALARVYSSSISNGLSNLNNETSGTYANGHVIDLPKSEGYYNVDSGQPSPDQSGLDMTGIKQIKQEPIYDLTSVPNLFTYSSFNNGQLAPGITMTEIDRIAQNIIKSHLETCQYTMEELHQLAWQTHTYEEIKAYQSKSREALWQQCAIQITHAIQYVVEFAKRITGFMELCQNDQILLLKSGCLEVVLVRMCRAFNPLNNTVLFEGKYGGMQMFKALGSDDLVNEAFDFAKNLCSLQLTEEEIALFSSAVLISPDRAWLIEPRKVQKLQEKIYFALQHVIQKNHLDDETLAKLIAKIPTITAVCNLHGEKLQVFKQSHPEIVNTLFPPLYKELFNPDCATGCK
Method in brief: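 HepG2 cells were transiently transfected with multiplexed GAL4-UAS reporter units expressing chimeric nuclear receptor–GAL4 proteins, then dosed for 24 h. Reporter mRNA was quantified by RT-PCR with fluorescent labelling and capillary electrophoresis; gain of signal was fitted relative to DMSO.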

[8] = target: human Retinoid X Receptor beta (RXRb), RXRB (gene 6257) (UniProt P28702); experiment: ATG_RXRb_TRANS: Attagene TRANS-FACTORIAL HepG2 Assay for human Retinoid X Receptor beta (RXRb) (AID 2283013)
Chain of human Retinoid X Receptor beta (RXRb), RXRB (gene 6257) (P28702 whole entry, looked up, the tested form may be a part): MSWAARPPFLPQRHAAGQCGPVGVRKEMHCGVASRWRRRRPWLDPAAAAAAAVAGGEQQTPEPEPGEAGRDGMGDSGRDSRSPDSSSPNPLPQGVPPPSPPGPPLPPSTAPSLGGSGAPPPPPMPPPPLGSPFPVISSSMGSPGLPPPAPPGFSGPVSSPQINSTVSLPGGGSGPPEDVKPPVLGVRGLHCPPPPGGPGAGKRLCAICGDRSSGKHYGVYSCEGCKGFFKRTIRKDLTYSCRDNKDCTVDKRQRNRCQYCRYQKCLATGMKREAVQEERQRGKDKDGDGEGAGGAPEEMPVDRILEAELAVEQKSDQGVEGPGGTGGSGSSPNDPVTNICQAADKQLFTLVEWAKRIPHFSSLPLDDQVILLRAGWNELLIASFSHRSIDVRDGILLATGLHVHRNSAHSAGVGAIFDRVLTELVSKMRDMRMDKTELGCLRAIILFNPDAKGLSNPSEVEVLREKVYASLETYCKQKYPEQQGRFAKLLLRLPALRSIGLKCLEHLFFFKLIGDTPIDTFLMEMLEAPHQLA
Method in brief: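 HepG2 cells transiently transfected with multiplexed reporter units driven by GAL4-UAS and exogenous chimeric NR-Gal4 proteins; treated 24 h. Reporter mRNA measured by RT-PCR, 6-FAM labelling and capillary electrophoresis; gain-of-signal fitted versus DMSO baseline.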

[9] = target: Peroxisome proliferator-activated receptor gamma (Homo sapiens) (UniProt P37231); experiment: ATG_PPARg_TRANS: Attagene TRANS-FACTORIAL HepG2 Assay for human Peroxisome Proliferator-activated Receptor-gamma (PPARg) (AID 2283007)
Chain of Peroxisome proliferator-activated receptor gamma (Homo sapiens) (P37231 whole entry, looked up): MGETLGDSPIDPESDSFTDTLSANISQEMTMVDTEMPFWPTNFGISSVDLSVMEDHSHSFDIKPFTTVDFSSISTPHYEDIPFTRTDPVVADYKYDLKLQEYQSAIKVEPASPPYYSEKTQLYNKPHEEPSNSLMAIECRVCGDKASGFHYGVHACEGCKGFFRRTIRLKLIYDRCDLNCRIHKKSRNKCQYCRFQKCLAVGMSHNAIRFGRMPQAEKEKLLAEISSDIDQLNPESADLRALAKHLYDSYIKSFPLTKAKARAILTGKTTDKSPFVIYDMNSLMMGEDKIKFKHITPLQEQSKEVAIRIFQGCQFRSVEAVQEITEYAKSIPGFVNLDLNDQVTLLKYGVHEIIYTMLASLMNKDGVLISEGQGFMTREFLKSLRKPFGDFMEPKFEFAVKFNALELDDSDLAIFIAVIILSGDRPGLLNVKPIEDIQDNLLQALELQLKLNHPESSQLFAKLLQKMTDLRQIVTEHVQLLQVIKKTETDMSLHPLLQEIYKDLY
Method in brief: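 Human hepatoma HepG2, transient MRTU transfection, 24 h treatment. mRNA reporter signal by RT-PCR plus capillary electrophoresis, fluorescence detection; fitted for increase over DMSO negative control.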

CC(CCO)CCCC(C)(C)O (centres undefined) was tested, and the outcome [1] was “inactive”, the outcome [2] was “inactive” and the outcome [3] was “inactive”. The outcome [4] was “inactive”, the outcome [5] was “inactive” and the outcome [6] was “inactive”.

In the case of Sc1nc(S)nc(S)n1, the outcome [1] is reported as “inactive”, the outcome [2] is reported as “inactive” and the outcome [3] is reported as “inactive”. For the same molecule, the outcome [7] was “inactive”, the outcome [4] was “inactive” and the outcome [8] was “inactive”.

For COc1cc2ncnc(Nc3cccc(Cl)c3)c2cc1OC, the outcome [1] was “inactive”, the outcome [2] was “inactive” and the outcome [9] was “inactive”. For the same molecule, the outcome [3] was “inactive”, the outcome [5] was “inactive” and the outcome [6] was “inactive”.

For Clc1cccc(Cl)n1, the outcome [1] was “inactive”, the outcome [2] was “inactive” and the outcome [9] was “inactive”. The outcome [3] was “inactive”, the outcome [5] was “inactive” and the outcome [8] was “inactive”. For the same molecule, the outcome [6] was “inactive”.

For Cc1cccc(Nc2ccccc2C(=O)O)c1C, the AC50 [1] was 14.5 µM (active), the AC50 [2] was 77.8 µM (active) and the AC50 [9] was 12.6 µM (active). The outcome [3] was “inactive”, the outcome [5] was “inactive” and the outcome [8] was “inactive”. For the same molecule, the outcome [6] was “inactive”.

With Cc1ccccc1C=O the outcome [1] was “inactive”, the outcome [2] was “inactive” and the outcome [9] was “inactive”. For the same molecule, the outcome [5] was “inactive”, the outcome [8] was “inactive” and the outcome [6] was “inactive”.

For C=CCOc1nc(OCC=C)nc(OCC=C)n1, the outcome [1] was “inactive”, the outcome [2] was “inactive” and the AC50 [9] was 61.4 µM (active). For the same molecule, the AC50 [3] was 14.9 µM (active), the AC50 [8] was 81 µM (active) and the outcome [6] was “inactive”.

CCCCOCCOCCSC#N was tested, and the outcome [1] was “inactive”, the outcome [2] was “inactive” and the AC50 [9] was 19.8 µM (active). The outcome [4] was “inactive”, the outcome [5] was “inactive” and the outcome [8] was “inactive”.

With O=C(OCc1ccccc1)C(=O)OCc1ccccc1 the outcome [1] was “inactive”, the outcome [2] was “inactive” and the outcome [9] was “inactive”. The outcome [8] was “inactive”.

CC(CCO)CCc1ccccc1 (centres undefined) was tested, and the outcome [1] was “inactive”, the outcome [2] was “inactive” and the outcome [9] was “inactive”. The outcome [5] was “inactive”, the outcome [8] was “inactive” and the outcome [6] was “inactive”.

In the case of C=CC(C)(O)CCC=C(C)CCC=C(C)C (centres undefined), the outcome [1] is reported as “inactive”, the outcome [2] is reported as “inactive” and the AC50 [9] is reported as 32.6 µM (active). The AC50 [3] was 3.93 µM (active) and the AC50 [8] was 27.3 µM (active).

With Clc1ccc2c(c1)C(N1CCNCC1)=Nc1ccccc1O2 the AC50 [1] was 53.9 µM (active), the AC50 [2] was 52.9 µM (active) and the outcome [9] was “inactive”. The AC50 [3] was 44.1 µM (active) and the AC50 [8] was 55.3 µM (active).

For C=C[C@@H](C)CCC=C(C)C, the outcome [1] was “inactive”, the outcome [2] was “inactive” and the outcome [3] was “inactive”. The outcome [7] was “inactive”, the outcome [4] was “inactive” and the outcome [6] was “inactive”.

For c1ccc2[nH]ccc2c1, the outcome [1] was “inactive”, the outcome [2] was “inactive” and the outcome [9] was “inactive”. For the same molecule, the outcome [3] was “inactive”, the outcome [5] was “inactive” and the outcome [8] was “inactive”. The outcome [6] was “inactive”.

For C=C(C)C(=O)OCc1ccccc1, the outcome [1] was “inactive”, the outcome [2] was “inactive” and the outcome [9] was “inactive”. The outcome [3] was “inactive”, the outcome [5] was “inactive” and the outcome [8] was “inactive”. For the same molecule, the outcome [6] was “inactive”.

O=C(O)c1snc(Cl)c1Cl was tested, and the outcome [1] was “inactive”, the outcome [2] was “inactive” and the AC50 [9] was 25.3 µM (active). For the same molecule, the outcome [3] was “inactive”, the outcome [5] was “inactive” and the outcome [8] was “inactive”.

For NC(=O)c1ccccc1Cl, the outcome [1] was “inactive”, the outcome [2] was “inactive” and the outcome [9] was “inactive”. For the same molecule, the outcome [7] was “inactive”, the outcome [4] was “inactive” and the outcome [8] was “inactive”.

For CCCCCCCCCCCCCCCC(=O)OC[C@H](O)[C@H]1OC(=O)C(O)=C1O, the outcome [1] was “inactive”, the outcome [2] was “inactive” and the outcome [9] was “inactive”. For the same molecule, the outcome [4] was “inactive”, the outcome [5] was “inactive” and the outcome [8] was “inactive”. For the same molecule, the outcome [6] was “inactive”.
